Laboratory results: PMC4336329 (PLoS ONE, 2015)
Screen size: about 310,000 compounds; about 14,000 (4.5%) showed an effect of 50% or more. Effects have a minus sign here. The full list was thinned out, with strong results kept by preference.

biological target: human ether-à-go-go-related gene (hERG) potassium channel (human, UniProt Q12809); test: primary screen, population patch clamp on CHO cells stably expressing hERG; higher = less effect of the substance
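Note: peak tail current of the secondary pulse compared with the same well before compound.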

Sequence of human ether-à-go-go-related gene (hERG) potassium channel (Q12809 whole entry, looked up): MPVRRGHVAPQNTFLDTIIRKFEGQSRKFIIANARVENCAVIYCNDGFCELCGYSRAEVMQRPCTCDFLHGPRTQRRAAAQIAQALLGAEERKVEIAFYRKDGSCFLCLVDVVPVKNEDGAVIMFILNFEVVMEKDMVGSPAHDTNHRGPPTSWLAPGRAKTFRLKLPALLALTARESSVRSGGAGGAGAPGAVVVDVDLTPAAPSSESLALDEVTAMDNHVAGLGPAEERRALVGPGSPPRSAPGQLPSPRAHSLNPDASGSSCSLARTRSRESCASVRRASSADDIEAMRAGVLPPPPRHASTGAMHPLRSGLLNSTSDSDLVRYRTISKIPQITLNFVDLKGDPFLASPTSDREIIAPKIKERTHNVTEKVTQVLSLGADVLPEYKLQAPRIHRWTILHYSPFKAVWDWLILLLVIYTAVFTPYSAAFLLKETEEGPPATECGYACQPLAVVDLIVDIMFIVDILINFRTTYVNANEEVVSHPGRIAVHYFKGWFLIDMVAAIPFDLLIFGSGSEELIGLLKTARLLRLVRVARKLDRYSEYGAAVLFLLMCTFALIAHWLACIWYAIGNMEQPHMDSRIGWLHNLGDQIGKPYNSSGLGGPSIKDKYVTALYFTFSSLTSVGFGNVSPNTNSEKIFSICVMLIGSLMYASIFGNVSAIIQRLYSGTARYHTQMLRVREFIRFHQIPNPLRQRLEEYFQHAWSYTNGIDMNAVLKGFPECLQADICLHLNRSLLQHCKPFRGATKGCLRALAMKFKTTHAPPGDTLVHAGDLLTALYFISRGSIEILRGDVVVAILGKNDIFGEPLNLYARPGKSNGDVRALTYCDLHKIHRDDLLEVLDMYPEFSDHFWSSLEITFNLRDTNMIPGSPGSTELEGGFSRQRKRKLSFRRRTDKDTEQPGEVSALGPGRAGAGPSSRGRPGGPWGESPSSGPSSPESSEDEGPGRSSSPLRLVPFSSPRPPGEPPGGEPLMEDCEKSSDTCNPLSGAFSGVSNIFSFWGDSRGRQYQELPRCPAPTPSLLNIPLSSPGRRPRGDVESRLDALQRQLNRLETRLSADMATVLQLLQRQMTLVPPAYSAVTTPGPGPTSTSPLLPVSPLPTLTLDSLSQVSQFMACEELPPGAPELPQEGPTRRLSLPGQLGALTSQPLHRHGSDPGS

Row | SMILES | hERG current change (%, negative = inhibition) at 10uM [%]
1 | CCOC(=O)C1(CCCc2ccccc2)CCN(C(=O)c2ocnc2C)CC1 | -56.1
2 | Cc1ccc2cc(CN(C)S(C)(=O)=O)c(=O)[nH]c2c1 | 26.9
3 | O=C(Cn1cnnn1)NCCc1ccc(Cl)cc1Cl | -19.6
4 | Clc1ccc(/C=N/Nc2nn[nH]n2)cc1 | 12.6
5 | Cc1cc(=O)[nH]c(N/N=C/C(C)c2ccccc2)n1 (stereo not drawn) | 7.54
6 | CCOC(=O)C1CCCN(C(=O)c2ccc3c(c2)NC(=O)C(N2CCOCC2)S3)C1 (stereo not drawn) | 19.7
7 | CCCCn1c2ccc(F)cc2c2nnc(SCCN3CCOCC3)nc21 | -55.4
8 | COc1ccc(C(=O)N2CCC(n3nnc4cc(F)ccc43)CC2)cc1OC | -61.6
9 | O=C(Nc1ccc2c(c1)OCCO2)C1CCC1 | 7.7
10 | Cc1ccc(NS(=O)(=O)c2ccc(Cl)c(C(=O)Nc3ccccc3-c3nc4ccccc4[nH]3)c2)cc1C | 17.2
11 | CCOC(=O)C1(CCc2ccccc2)CCN(C(=O)CN2CCOC2=O)CC1 | 14.6
12 | COc1ccc(N2CCN(C(=O)CN3CCN(C(c4ccccc4)c4ccccc4)CC3)CC2)cc1.Cl | -46
13 | Cl.O=C(CN1CCCC1)Nc1ccc(Br)cc1 | -1.25
14 | COCCSc1nc2c(c(=O)[nH]c(=O)n2C)n1Cc1cccc(C)c1 | -45.6
15 | CCN(CC)CCNC(=O)c1ccc(NC(=O)c2cn(-c3ccccc3)nc2-c2cccs2)cc1 | -32.7
16 | FC(F)(F)c1cccc(NCc2n[nH]c(=S)n2C2CCCCC2)c1 | 41.2
17 | CN1CCN(CCCNC(=O)Cn2nc(-c3ccccc3)ccc2=O)CC1 | 14.1
18 | COC(=O)C1CCN(C(=O)c2cc(OC)c(OC)c(OC)c2)CC1 | 19.3
19 | Cc1c(C)c2ccc(OC(C)C(=O)NCCc3c[nH]c4ccccc34)cc2oc1=O (stereo not drawn) | -2.3
20 | COc1cc(OC)cc(-c2cc3nc4c(c(N5CCN(c6ncccn6)CC5)n3n2)CCCC4)c1 | 4.89
21 | COCCNC(=S)N/N=C/c1c2ccccc2cc2ccccc12 | 15.5
22 | CCOC(=O)Cn1c(=N)n(CCOc2ccc3ccccc3c2)c2ccccc21.Cl | -75.3

Row | SMILES | hERG current change (%, negative = inhibition) at 10uM [%]
23 | Br.O=C(CN1C2=NCCN2c2ccccc21)C12CC3CC(CC(C3)C1)C2 | -72.7
24 | Cc1cc(C(C)(C)C)ccc1OCCCCN1CCCC1 | -40
25 | COc1cc(/C=C/C(=O)OCC(=O)c2c(N)n(C)c(=O)n(C)c2=O)ccc1OC(F)F | 6.4
26 | CC(C)N(CCNCC(O)COc1ccc(C(C)(C)c2ccccc2)cc1)C(C)C.O=C(O)C(=O)O (stereo not drawn) | -79
27 | O=C(NCCO)/C(=C/c1cccc([N+](=O)[O-])c1)NC(=O)c1ccco1 | 26.5
28 | CN(CC(O)COc1ccc(OCC(O)CN(C)C2CCCCC2)cc1)C1CCCCC1 (stereo not drawn) | 8.06
29 | Cc1ccc(NC(=O)c2ccc(NCCN)c([N+](=O)[O-])c2)cc1Cl | -14.3
30 | COc1ccc(CN2CCCC(CO)(Cc3ccc(F)cc3)C2)c(OC)c1OC (stereo not drawn) | -71.1
31 | Cc1ccc(NC(=O)CCC(=O)N/N=C/c2coc3ccccc3c2=O)cc1 | 0.733
32 | Cn1c2c(c(=O)n(C)c1=O)CN(Cc1ccco1)CN2 | 4.7
33 | O=C(NC(=S)NNS(=O)(=O)c1ccc(Cl)cc1)c1cccnc1 | 18.6
34 | Cl.O=C(CCN1CCN(CCO)CC1)Nc1ccc(C2CCCC2)cc1 | -43
35 | Cc1cc(C)c2c(n1)nn1c(C)c(CCC(=O)NCc3ccco3)c(C)nc21 | -12.1
36 | O=C1N(Cc2cccc(Cl)c2)C[C@@H]2C[C@@H](c3ccsc3)N3CCC[C@@]123 | -60.1
37 | O=C(NCC(c1ccco1)N1CCc2ccccc2C1)c1cccc(F)c1 (stereo not drawn) | -63.5
38 | CCC(CC)C(=O)Nc1cc(C(=O)NCCc2ccccc2)ccc1Cl | -8.24
39 | COc1ccc(-c2n[nH]c(=S)n2C2CCCCC2)cc1 | 20.2
40 | O=C(/C=C/c1ccco1)Nc1ccc(Oc2ccccc2)cc1 | -5.74
41 | O=C(Cn1c(C(=O)NCCCN2CCOCC2)cc2sccc21)c1ccccc1 | -16.5
42 | Cc1cc(C)nc(N2CCC(C(=O)NCc3ccccc3)CC2)n1 | 3.44
43 | CCCCCN(C(=O)CCC(=O)OCC(=O)c1cccc(OC)c1)c1c(N)n(CCCC)c(=O)[nH]c1=O | -64.6
44 | CCOC(=O)c1cc(-c2ccncc2)nc2c1c(C)nn2-c1ccccn1 | -63.3

Row | SMILES | hERG current change (%, negative = inhibition) at 10uM [%]
45 | CCC1(C)Cc2nc3[nH]c(=S)n(-c4ccccc4C)c(=O)c3cc2CO1 (stereo not drawn) | 4.44
46 | Cc1nc2sc3c(c2c(=O)n1/N=C/c1ccco1)CCCC3 | 16.8
47 | CCCCNC(=O)Cn1cnc([N+](=O)[O-])n1 | 10.8
48 | CCOC(=O)C1(CCCc2ccccc2)CCN(C(=O)c2ccoc2)CC1 | -54.3
49 | Cc1ccc(C2CN(c3ccccc3)CC2C(=O)c2ccc(F)cc2)cc1 (stereo not drawn) | -17
50 | Cc1ccc(C)c(N(C(=O)CCC(=O)Nc2cc(C)on2)C(C(=O)NC2CCCC2)c2ccco2)c1 (stereo not drawn) | 10.2
51 | CC(C(=O)N1CCN(c2ccccc2F)CC1)c1ccc([N+](=O)[O-])cc1 (stereo not drawn) | -68.4
52 | CC(=O)c1cccc(NC(=O)CN2CCN(Cc3ccccc3)CC2)c1.Cl | -10.9
53 | C#CCNC(=O)C1=C[C@H](c2coc3ccccc3c2=O)[C@@H](CCCO)[C@H](OCC)O1 | -23.3
54 | CN=c1sc2ccccc2n1CC(O)COCc1ccco1 (stereo not drawn) | -65.4
55 | CC(=O)Nc1ccc(N2C(=O)CSC2c2cccc([N+](=O)[O-])c2)cc1 (stereo not drawn) | 15.6
56 | O=C(NNC(=O)c1cccc2ccccc12)c1ccccc1O | 4.19
57 | CCOC(=O)N1CCC(NC(=O)CC(NS(=O)(=O)c2ccc(C)cc2)c2ccco2)CC1 (stereo not drawn) | -7.75
58 | NC(=O)COC(=O)c1c2c(nc3ccccc13)CCCC2 | -53.3
59 | CCOC(=O)CN1C(=O)N[C@@H](c2cccc(C(F)(F)F)c2)C(C(C)=O)=C1C | 11.8
60 | COc1ccc(N2C(=O)CCC(C(=O)N3CCN(c4ccccn4)CC3)C2c2ccc(F)cc2)cc1 (stereo not drawn) | -48.2
61 | COc1cccc(C=NCC(C)N=Cc2cccc(OC)c2O)c1O (stereo not drawn) | 3.33
62 | O=C(Nc1ccccc1C(=O)NCCCN1CCOCC1)c1cccc([N+](=O)[O-])c1 | -52.7
63 | N#Cc1ccc2ccn(CC(=O)NCc3ccccc3)c2c1 | -1.22
64 | COc1ccc(NC(=O)Nc2nnc(-c3ccccc3SCc3ccccc3)s2)cc1 | 13.6
65 | Cc1ccc(OCC(=O)Nc2ccc(C)c(S(=O)(=O)N3CCCCC3)c2)c([N+](=O)[O-])n1 | -45.4
66 | COc1cccc(CC(=O)NCC2(N3CCCCC3)CCCCC2)c1 | 25

Row | SMILES | hERG current change (%, negative = inhibition) at 10uM [%]
67 | Cc1cc(C)cc(OCc2ccc(C(=O)NC3CCOC3=O)o2)c1 (stereo not drawn) | 15.9
68 | Cc1c(C(=O)C(=O)NCCc2ccc(S(N)(=O)=O)cc2)c2ccccc2n1C | -13.4
69 | Cc1cc(Cl)ccc1OC(C)C(=O)OCC(=O)Nc1ccc2[nH]c(=O)[nH]c2c1 (stereo not drawn) | -3.04
70 | Cc1noc(C)c1S(=O)(=O)Nc1ccc(C(=O)N2CCN(c3cccc(Cl)c3)CC2)cc1 | -4.16
71 | Brc1ccc(CSc2nnc3ccccn23)cc1 | -18.7
72 | COc1cc(-c2nc(=S)[nH][nH]2)cc(OC)c1OC | 5.94
73 | COc1cccc(-c2nc(CS(=O)(=O)CC(=O)NCCC(C)C)c(C)o2)c1 | -10.7
74 | O=C(CSc1ccc2nnc(-c3ccncc3)n2n1)NCc1ccco1 | -25.8
75 | Cc1ccc(NC(=O)CNc2ccccc2CN(C)C2CCCCC2)cc1 | -59.1
76 | NC(=O)COC(=O)c1sc2ccccc2c1Cl | 24.3
77 | CC(=O)c1ccc(N2CCN(C(=S)NCCCN(C)C)CC2)cc1 | 2.47
78 | Cn1c(CN2CCCCC2)nc2cc([N+](=O)[O-])ccc21 | -0.791
79 | CCOc1cc2[nH]c(=S)n(C3CCN(Cc4ccccc4)CC3)c(=O)c2cc1OCC | 17.6
80 | O=C(NCC(c1ccco1)N1CCc2ccccc2C1)C(=O)Nc1cc(F)ccc1F (stereo not drawn) | -52.3
81 | CC(Sc1ccc(Cl)cc1)C(=O)NCC(c1ccco1)N1CCCCC1 (stereo not drawn) | -54.1
82 | S=C(Nc1ccc(Br)cc1Cl)NC1CCN(Cc2ccccc2)CC1 | -2.37
83 | Cc1ccc([N+](=O)[O-])cc1S(=O)(=O)N1CCN(C)CC1 | 0.51
84 | CC(C)CCn1nnnc1CN1CCN(C(=O)c2ccco2)CC1.Cl | 16.8
85 | Clc1ccc(-n2nnnc2-c2cnc3ccc(Cl)cc3c2-c2ccccc2)cc1 | 5.46
86 | CCOC(=O)c1sc(NC(=O)CSc2nncn2C)nc1C | 9.68
87 | COc1ccc(-n2nc(C(=O)NCC(=O)NCCCN3CCOCC3)c3ccccc3c2=O)cc1 | 3.4
